Reference: the supplement of paper PMC8975748
Counter-ions that a name gives are not always drawn.

tested on: Saccharomyces cerevisiae BY4741 SeMeCo community; assay: z-score of subpopulation abundance vs DMSO median, subpopulation auxotrophic for U; higher = larger share of this subpopulation than in DMSO controls; details: 10 µM; 24 h; SM minimal medium; subpopulation (auxotrophy): U
How it was run: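 A Saccharomyces cerevisiae BY4741 community carried four plasmids, each restoring one auxotrophy and encoding a distinct fluorescent protein. It was pre-grown overnight to OD600 1.0, diluted to 0.3, and 70 µl was added to 384-well plates acoustically predosed with library drugs (10 µM final), then grown 24 h in minimal SM medium. Cells were paraformaldehyde-fixed and imaged by automated confocal microscopy, with single-auxotroph fluorescent strains setting thresholds and autofluorescence correction. Each subpopulation's abundance was scored as a z-score against the vehicle-well median.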

| Compound | z-score of subpopulation abundance |
| --- | --- |
| CO[C@H]1C[C@@H]2CC[C@@H](C)[C@@](O)(O2)C(=O)C(=O)N2CCCC[C@H]2C(=O)O[C@H]([C@H](C)C[C@@H]2CC[C@@H](OP(C)(C)=O)[C@H](OC)C2)CC(=O)[C@H](C)/C=C(\C)[C@@H](O)[C@@H](OC)C(=O)[C@H](C)C[C@H](C)/C=C/C=C/C=C/1C [Ridaforolimus (Deforolimus, MK-8669)] | 3.51 |
| Cc1ccccc1C(OCCN(C)C)c1ccccc1 (stereo unspecified) [Orphenadrine Citrate] | 0.9 |
| CCOc1cc(N)c([N+](=O)[O-])cc1C(=O)NC1CCN(CC2CC=CCC2)CC1 (stereo unspecified) [Cinitapride Hydrogen Tartrate] | 1.07 |
| Cc1onc(-c2ccccc2)c1-c1ccc(S(N)(=O)=O)cc1 [Valdecoxib] | -0.55 |
| COc1ccc(Cc2cnc(N)nc2N)cc1OC [Diaveridine] | -0.37 |
| CC1(C)[C@H](C(=O)O)N2C(=O)C[C@H]2S1(=O)=O [Sulbactam sodium] | 1.59 |
| CCc1cc(C(N)=S)ccn1 [Ethionamide] | -0.01 |
| Clc1ccc(C(Cn2ccnc2)OCc2c(Cl)cccc2Cl)c(Cl)c1 (stereo unspecified) [Isoconazole nitrate] | 2.14 |
| Nc1nc(N)nc(-c2cc(Cl)ccc2Cl)n1 [Irsogladine] | -1.06 |
| NC(=O)c1ncn([C@@H]2O[C@H](CO)[C@@H](O)[C@H]2O)n1 [Ribavirin] | 1.52 |
| CC1(C)S[C@@H]2[C@H](NC(=O)[C@H](N)c3ccccc3)C(=O)N2[C@H]1C(=O)OCOC(=O)[C@@H]1N2C(=O)C[C@H]2S(=O)(=O)C1(C)C [Sultamicillin] | 0.83 |
